Bioassay records deposited in PubChem BioAssay by National Center for Advancing Translational Sciences (NCATS).
Hits are enriched below; roughly 4% of the tested compounds scored in any of these assays.
DRV1 agonist – GPR32 (DRV1) agonism, beta-arrestin recruitment | AID 1346428 | O75388 | CHO-K1 GPR32 beta-arrestin PathHunter luminescence, 90 min; zero percent set by DMSO-only wells | 48,000 tested, 2.5% active | activation, % at 76.9 µM;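 active = activation of at least 60% and not above a set upper limit, about 1 call in 100 departs from these limits; inconclusive = activation of 40% to 60%, or above that upper limit; inactive = activation under 40%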
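CHO-K1 cells stably expressing ProLink-tagged GPR32 and Enzyme Activator-tagged beta-arrestin were seeded at 2,500 cells/well overnight, exposed to compounds for 90 min at 37 °C, then read by beta-Gal complementation chemiluminescence after 1 h detection reagent.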
GALC G270D act – galactocerebrosidase G270D activity enhancement, cell-based | AID 1159614 | 145M-Twi-hGALC-G270D cells (Twitcher mouse brain line with human GALC G270D), HMU-beta-Gal fluorescence, 48 h | P54803 | 45,000 tested, 0.1% active | Potency, µM (top dose mostly 57.5 µM), hits mostly activators; note: nearly all actives have a fitted effect of over 65% in size
Target sequence (P54803 whole entry G286D): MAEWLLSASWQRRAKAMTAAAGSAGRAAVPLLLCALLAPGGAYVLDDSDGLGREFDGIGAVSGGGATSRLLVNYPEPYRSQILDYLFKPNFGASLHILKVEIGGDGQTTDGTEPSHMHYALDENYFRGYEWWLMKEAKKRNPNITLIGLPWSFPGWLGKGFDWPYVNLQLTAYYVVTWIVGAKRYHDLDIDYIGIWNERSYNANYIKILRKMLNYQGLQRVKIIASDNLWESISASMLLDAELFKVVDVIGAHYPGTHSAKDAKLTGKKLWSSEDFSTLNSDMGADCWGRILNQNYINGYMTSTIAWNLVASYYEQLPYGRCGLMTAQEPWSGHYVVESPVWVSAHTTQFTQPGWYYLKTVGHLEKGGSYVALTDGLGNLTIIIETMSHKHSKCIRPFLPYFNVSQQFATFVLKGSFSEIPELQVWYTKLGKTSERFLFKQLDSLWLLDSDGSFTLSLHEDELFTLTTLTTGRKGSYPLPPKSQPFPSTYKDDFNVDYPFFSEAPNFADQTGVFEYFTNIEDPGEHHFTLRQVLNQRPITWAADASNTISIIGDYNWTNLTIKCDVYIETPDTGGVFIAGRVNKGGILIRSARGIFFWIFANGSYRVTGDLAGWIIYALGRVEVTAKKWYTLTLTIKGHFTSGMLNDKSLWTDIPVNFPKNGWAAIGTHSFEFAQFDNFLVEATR
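Mutant human GALC (G270D), stably expressed in a Twitcher mouse brain cell line lacking endogenous GALC, is measured in live-treated cells via 6-hexadecanoylamino-4-methylumbelliferyl-β-galactoside hydrolysis (0.1 mM final, pH 5.2) with fluorescent detection.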
SKOV3 invasion – inhibitors of ovarian cancer cell adhesion and invasion in omental model | SKOV3ip1-GFP adhesion/invasion on 3D omental model, fluorescence | Potency, µM (titrated, usually from 45.8 µM), most hits filed as inhibitors | 46,000 tested, 0.1% active | AID 1963576; note: nearly all actives have a fitted effect of over 65% in size
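Adhesion/invasion was scored as fixed GFP-labeled SKOV3ip1 cell counts (488/509 nm), normalized to DMSO and tomatine controls. Cancer cells in serum-free medium, with four compound doses (0.36-46 umol/L), sat 2 hr at RT then 16 hr at 37 C on a 48 hr fibroblast/mesothelial/ECM culture.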
p53null 32C tox – kills p53 null cells at the permissive temperature | H1299-neo p53 null cells, ATP luminescence, 24 h, 32C | Potency, µM (titrated, usually from 46.1 µM), hits mostly cytotoxic | 55,000 tested, 0.62% active; note: nearly all actives have a fitted effect of over 55% in size
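H1299-neo (p53 null) cells, 600/well, treated 24 h at 32C with compound up to 46 uM; ATPlite luminescence viability, normalized to DMSO and 100 uM tamoxifen; AC50 by Hill fit.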
NTMT1 inhibitor – inhibitors of human N-terminal methyltransferase NTMT1 | Q9BV86 | 59,000 tested, 2.5% active | NTMT1 MTase-Glo SAH luminescence, purified enzyme | AID 1645870 | Potency, µM (titrated, usually from 114 µM), actives largely listed as inhibitors; note: nearly all actives have a fitted effect of over 65% in size
p53null 39C tox – kills p53 null cells at the nonpermissive temperature. 55,000 tested, 0.97% active. Potency, µM (series often up to 46.1 µM), hits mostly cytotoxic. H1299 p53-null (neo) cells, 39C, ATPlite viability, 24 h; note: nearly all actives have a fitted effect of over 50% in size
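Following overnight plating at 37C (600 cells/well), H1299-neo or H1299-p53A138V cells are dosed up to 46 uM. Incubation lasts 24 hr at 39C before ATP detection.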
Numbers stand for hits; ! = a repeat was not active. Unless noted, calls come from the whole dose curve; as a rule, active = well fitted curve in the direction sought with a large enough effect; inconclusive = small, poorly fitted or top-dose-only effect, or another doubt; inactive = no such curve, though single readings can be large; an effect the other way counts as inactive or inconclusive.

For CC(C)(C)OC(=O)N1CCN(c2ccc(NCc3ccc(-c4ccccc4F)o3)cc2)CC1 the results were NTMT1 inhibitor inactive.
CCN(CC)C(=O)C1=C(C)Nc2nc3ccccc3n2C1c1ccccc1F (stereo unspecified) was read as DRV1 agonist inactive, GALC G270D act inactive, SKOV3 invasion inactive, p53null 32C tox inactive, NTMT1 inhibitor inactive and p53null 39C tox inactive.
For CN1C(=O)[C@@H](NC(=O)c2cc(Cc3ccccc3)on2)COc2ccccc21 the results were NTMT1 inhibitor inactive.
O=C(Nc1ccccc1Br)N[C@@H]1CCN(c2ccc(C(F)(F)F)cn2)C1 was read as SKOV3 invasion inactive and NTMT1 inhibitor inactive.
For COc1cc2nc(N3CCCC3)nc(NCCCCCN3CCCC3)c2cc1OC the results were NTMT1 inhibitor 32µM.
Screening CCc1ccc(NC(=O)CN2C(=O)c3cccc4cccc2c34)cc1 returned DRV1 agonist 120, SKOV3 invasion inactive, p53null 32C tox inactive and p53null 39C tox inactive.
For Cc1ccc(-n2ncc3c(N4CCN(CCO)CC4)ncnc32)cc1Cl the results were DRV1 agonist 65, GALC G270D act inactive, SKOV3 invasion inactive, p53null 32C tox inactive, NTMT1 inhibitor inconclusive and p53null 39C tox inactive.
For O=C(O)c1cccc(-c2ccc(-c3cn(C(=O)N4CCCCC4Cc4ccccc4)nn3)cc2)c1 (stereo unspecified) the results were NTMT1 inhibitor inactive.
Cc1ccc(CNc2ncnc3c2cnn3-c2ccc(C)cc2C)cc1 was read as DRV1 agonist 61, GALC G270D act inactive, SKOV3 invasion inactive, p53null 32C tox inactive, NTMT1 inhibitor inactive and p53null 39C tox inactive.
`COc1ccc2nc3n[nH]c(C)c3c(NCCOCCO)c2c1` gave NTMT1 inhibitor 20µM!.
COc1cc2nc(-c3ccc(N4CCN(C)CC4)cc3)nc(NCCN3CCOCC3)c2cc1OC was read as SKOV3 invasion inactive and NTMT1 inhibitor inactive.
`O=C(NCCc1nc2ccccc2n1Cc1ccc(Cl)cc1Cl)c1ccco1` gave DRV1 agonist inactive, GALC G270D act inactive, SKOV3 invasion inactive, p53null 32C tox inactive, NTMT1 inhibitor inactive and p53null 39C tox inconclusive.
For O=C(NCCCc1nc2ccccc2n1Cc1ccc(Cl)cc1Cl)c1ccco1 the results were DRV1 agonist 96.8, SKOV3 invasion inactive, p53null 32C tox inactive and p53null 39C tox inactive.
`COc1ccc(NC(=O)CC2Nc3cccc4cccc(c34)NC2=O)cc1` (stereo unspecified) gave DRV1 agonist inactive, GALC G270D act inactive, SKOV3 invasion inactive, p53null 32C tox inactive, NTMT1 inhibitor 79µM and p53null 39C tox inactive.
For Cc1ccc(-n2ncc3c(NCc4ccccc4)ncnc32)cc1C the results were DRV1 agonist inactive, GALC G270D act inactive, SKOV3 invasion inactive, p53null 32C tox inactive, NTMT1 inhibitor inactive and p53null 39C tox inactive.
Screening COc1cc2c(Nc3ccc(Cl)c(Cl)c3F)ncnc2cc1OCC1C[C@@H]2CN(C)C[C@H]2C1 returned SKOV3 invasion inactive and NTMT1 inhibitor 24µM.
Cc1cc(-n2c(C)nc3ccccc3c2=O)ccc1NC(=O)c1ccccc1[N+](=O)[O-] was read as DRV1 agonist 94, GALC G270D act inactive, SKOV3 invasion inactive, p53null 32C tox inactive, NTMT1 inhibitor inactive and p53null 39C tox inactive.
Screening CC1=C(C(=O)OCc2ccc(C)cc2)C(c2ccccc2F)CC(=O)N1 (stereo unspecified) returned DRV1 agonist 66.8, GALC G270D act inactive, SKOV3 invasion inactive, p53null 32C tox inactive, NTMT1 inhibitor inactive and p53null 39C tox inconclusive.
For C#CC1(O)CC[C@H]2[C@@H]3CCC4=CCCC[C@@H]4[C@H]3CC[C@@]21C (stereo partly specified) the results were DRV1 agonist 105, GALC G270D act inactive and NTMT1 inhibitor inactive.
CC(C)CCNc1ncnc2c1cnn2-c1cccc(Cl)c1 was read as DRV1 agonist 91.6, GALC G270D act inactive, SKOV3 invasion inconclusive, p53null 32C tox inactive, NTMT1 inhibitor inconclusive and p53null 39C tox inactive.
CCOc1cccc(NC(=O)C2CC(=O)N(CC)C(=Nc3ccc(F)cc3)S2)c1 (stereo unspecified) was read as DRV1 agonist 81, GALC G270D act inactive, SKOV3 invasion inactive, p53null 32C tox inactive, NTMT1 inhibitor inactive and p53null 39C tox inconclusive.
`Cc1ccc(S(=O)(=O)Nc2ccccc2C(=O)Nc2ccc(-c3ccccc3)nc2)cc1` gave NTMT1 inhibitor inactive.
For COc1ccc(Cl)cc1NC(=O)C1CCN(c2nnc(C)c3c(C)n(-c4ccccc4)nc23)CC1 the results were DRV1 agonist inactive, GALC G270D act inactive, SKOV3 invasion inactive, p53null 32C tox inactive, NTMT1 inhibitor inactive and p53null 39C tox inactive.
For CC(C)c1nnc(NC(=O)c2nc(SCc3ccc(F)cc3)ncc2Cl)s1 the results were DRV1 agonist 109, GALC G270D act inactive, SKOV3 invasion inactive, p53null 32C tox inactive, NTMT1 inhibitor inactive and p53null 39C tox inactive.
For COc1ccc(-c2nnc(SC(C)C(=O)O)o2)cc1 (stereo unspecified) the results were DRV1 agonist inactive, GALC G270D act inactive, SKOV3 invasion inactive, p53null 32C tox inconclusive, NTMT1 inhibitor inactive and p53null 39C tox 15.8µM.
`CCCCNc1nc2c(c(=O)n(C)c(=O)n2C)n1CC(O)COc1ccccc1C` (stereo unspecified) gave DRV1 agonist 67, GALC G270D act inactive, SKOV3 invasion inactive, p53null 32C tox inactive, NTMT1 inhibitor inconclusive and p53null 39C tox inactive.
For CCN(CCCNC(=O)c1cc2c(Cl)nc3ccccc3c2s1)Cc1ccccc1 the results were DRV1 agonist 95, GALC G270D act inactive, SKOV3 invasion inactive, p53null 32C tox inactive, NTMT1 inhibitor inconclusive and p53null 39C tox inactive.
Screening COc1ccccc1-c1nnc(SCC(=O)c2ccc(F)cc2)n1-c1ccccc1 returned DRV1 agonist 69.9, GALC G270D act inactive, SKOV3 invasion inactive, p53null 32C tox inactive, NTMT1 inhibitor inactive and p53null 39C tox inactive.
`O=C(O)c1ccc2c(c1)C(=O)N([C@]1(C(=O)O)C[C@H]1c1ccccc1)C2=O` gave NTMT1 inhibitor inactive.
For COc1ccccc1CCNC(=O)C(=O)NCC(c1ccco1)S(=O)(=O)c1cccs1 (stereo unspecified) the results were DRV1 agonist inactive, GALC G270D act inactive, SKOV3 invasion inactive, p53null 32C tox inactive, NTMT1 inhibitor inactive and p53null 39C tox inactive.
